Assay results taken from PubChem BioAssay (Tox21).
Values joined by “and” are separate entries in the source; they are usually repeats but may differ in a detail not shown here. Identical values can stand only once. Results filed as inconclusive are left out. A number with no mark means an inactive call. Active and inactive are the calls of the source. The call rests on the fitted dose curve; in most records, active means well fitted cell-killing curve with a large enough effect in the repeat runs; inconclusive means weak or mixed curves; inactive means flat fitted curve, though single readings scatter.

Experiment: qHTS assay to identify small molecule antagonists of the estrogen related receptor (ERR) signaling pathway from Tox21 library - cell viability counter screen (AID 1224834); further: nearly all actives have a fitted effect of over 30% in size
Details: ERR reporter cells viability, CellTiter-Fluor, 17.5 h; series mostly up to 92.4 µM; viability change, negative = cytotoxic: at the top concentration
Source text: National Center for Advancing Translational Sciences [NCATS]
NIH Chemical Genomics Center [NCGC]
U.S. Environmental Protection Agency [EPA]
National Institutes of Environmental Health Sciences [NIEHS]
National Toxicology Program [NTP]
U.S. Food and Drug Administration [FDA]
Estrogen related receptors (ERRs), the first orphan nuclear receptors discovered, play an important role in the control of cellular energy metabolism. ERRs are required for high-energy production in response to the environmental challenges. ERR-alpha was also identified as an adverse marker for breast cancer progression; ERR-alpha-positive tumors have a poor prognosis. To screen and to identify environmental compounds that perturb the ERR signaling pathways could provide valuable information for potential therapeutic or preventive measures in the treatment of metabolic disease. To differentiate true ERR antagonists or agonist from cytotoxic substances, the assay is multiplexed with cell viability assay.
Tox21 Assay Protocol Summary:
The ERR cells were dispensed at 2,000 cells/5 ul/well in 1536-well white plates using a Multidrop dispenser. After the assay plates were incubated at a 37 C/5% CO2 incubator for 6 hours, 23 nL of compounds dissolved in DMSO, positive and negative controls or DMSO only was transferred to the assay plate by a pin tool. The plates were incubated at 37 C for 17.5 hours. 1 ul/well of CellTiter-Fluor reagent was added into the assay plates using a Flying Reagent Dispenser. After 30-minute incubation at 37 C/5% CO2, the fluorescence intensity in the plates was measured using a ViewLux plate reader.
On the % scale 0 is the no-effect control and ±100 the full control effect; potency means the concentration at half of the fitted maximal effect.

| SMILES | viability change, negative = cytotoxic | Potency |
| --- | --- | --- |
| CCC(CC)C(C)CCOC(C)=O (stereo not given) | 2.12% |  |
| O=C(O)CN(CCN(CC(=O)O)CC(=O)O)CC(=O)O | 1.59% [at 3.27 µM] |  |
| OC[C@@H](O)[C@@H](O)CO | 3.47% |  |
| OCC(F)(F)F | 2.37% |  |
| CC(C)(C)NSc1nc2ccccc2s1 | -0.846% |  |
| Cc1ccc(O)c(N)c1 |  | 61.2 µM (active) |
| CCc1ccc(Br)cc1 | 0.577% |  |
| O=C1CCc2ccc(OCCCCN3CCN(c4cccc(Cl)c4Cl)CC3)cc2N1 |  | 26.6 µM (active) |
| Cc1cc(=O)oc2cc(O)cc(O)c12 | 7.19% |  |
| O[C@@H]([C@H](O)[C@H](O)CBr)[C@H](O)CBr | -2.31% |  |
| O=C(Oc1ccccc1)Oc1ccccc1 | -6.3% |  |
| OC[C@H]1O[C@H](O[C@H]2O[C@H](CO)[C@@H](O)[C@H](O)[C@H]2O)[C@H](O)[C@@H](O)[C@@H]1O | -0.369% |  |
| COc1ccc(-c2coc3cc(O)ccc3c2=O)cc1 | -1.18% |  |
| O=C(O)CCN(C1(C(=O)NO)CCCC1)S(=O)(=O)c1ccc(Oc2ccc(F)cc2)cc1 | 4.69% |  |
| O=C(O)c1cc(N=Nc2ccc([N+](=O)[O-])cc2)ccc1O |  | 47.7 µM (active) |
| CCCNCCC | 1.23% |  |
| [Cl][Pt-2]([Cl])([Cl])[Cl] | -6.99% |  |
| CNC(=O)c1ccccc1Sc1ccc2c(/C=C/c3ccccn3)n[nH]c2c1 |  | 26.6 µM (active) |
| COC(=O)c1ccccc1OC | 0.0293% |  |
| CCCCC(CC)CN1CN(CC(CC)CCCC)CC(C)(N)C1 (stereo not given) | -12.9% [at 42.5 µM] |  |

| SMILES | viability change, negative = cytotoxic | Potency |
| --- | --- | --- |
| c1cnccn1 | 0.892% |  |
| CCC(CC)(CC(=O)Nc1cccc(/C=C/c2nc(C3CCC3)cs2)c1)C(=O)O | -8.95% [at 42.5 µM] |  |
| CC(N=C(NC#N)Nc1ccncc1)C(C)(C)C (stereo not given) | 0.288% [at 42.5 µM] |  |
| CCC(C)(CCC(C)C)C(=O)[O][Sn]([CH3])([CH3])[O]C(=O)C(C)(CC)CCC(C)C (stereo not given) | -1.47% |  |
| C=CC(=O)OCCOC(=O)C=C | 0.532% |  |
| Cc1c(N)cccc1C(F)(F)F | 3.86% [at 42.5 µM] |  |
| CCCCCCCCCCOC(=O)c1ccccc1C(=O)OCCCCCCCC | 2.06% |  |
| Nc1nc2c(ncn2COCCO)c(=O)[nH]1 | 1.73% [at 42.5 µM] |  |
| CCC(C)[O-].CCC(C)[O-].CCOC(=O)/C=C(/C)[O-].[Al+3] | 0.164% |  |
| Cc1cc(C(C)(C)C)cc(C)c1CC1=NCCN1 | -0.942% [at 42.5 µM] |  |
| O=C1CCCCCCCCCCCCCCCO1 | -2.37% |  |
| CCC(=O)C(=O)CC | -9.89% |  |
| Cc1c2ccccc2c(C)c2c1ccc1ccccc12 |  | 27 µM (active) and 54.5 µM (active) |
| O=S(=O)(O)c1ccc(N=Nc2c(O)ccc3ccccc23)cc1 |  | 27.3 µM (active) |
| O=[N+]([O-])c1ccc(F)c(Cl)c1 | -4.67% |  |
| CCO[C@@H]1O[C@H](C(COCc2ccccc2)OCc2ccccc2)[C@H](OCc2ccccc2)[C@H]1O (stereo not given in full) |  | 26.6 µM (active) |
| O=C(O)Cc1ccccc1Nc1c(Cl)cccc1Cl | 1.23% [at 42.5 µM] |  |
| CCCC1CCC(=O)CC1 | 1.68% |  |
| Nc1nc(N)nc(-c2cc(Cl)ccc2Cl)n1 | 3.76% [at 42.5 µM] |  |
| CCO[Si](OCC)(OCC)OCC | -1.62% |  |
